In PubChem BioAssay AID1159580 (chemical genetic matrix, 2015):
Hit rate of the full screen: of about 5,500 compounds, about 2,000 (36%) were called active. About 18% were inconclusive and are not listed. No stated cut-off is given here; in the data, active means normalized growth mostly below about 0.91 (no sharp cut-off); inconclusive means no clear call, values can overlap the other calls; inactive means mostly above about 0.92. Some of the results follow.

Test: chemical genetic growth profiling, strain panel (AID 1159580);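 further: tested at 20 µM; growth read once vehicle control cultures reached saturation at 30 °C; 1 = growth at the plate median or of vehicle wells; lower values mean less growth of the strain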
Details: S. cerevisiae deletion strains, growth OD
[1] = locus YAL013W, strain DEP1, hits give low values
[2] = locus YBR229C, strain ROT2, hits give low values
[3] = locus YDL101C, strain DUN1, hits give low values
[4] = locus YDL134C, strain PPH21, hits give low values
[5] = locus YDR150W, strain NUM1, hits give low values
[6] = locus YEL061C, strain CIN8, hits give low values
[7] = locus YGR078C, strain PAC10, hits give low values
[8] = locus YHR030C, strain SLT2, hits give low values
[9] = locus YHR087W, strain rtc3, hits give low values
[10] = locus YJR043C, strain POL32, hits give low values
[11] = locus YJR075W, strain HOC1, hits give low values
[12] = locus YLR039C, strain RIC1, hits give low values
[13] = locus YLR058C, strain SHM2 (second series), hits give low values
[14] = locus YLR085C, strain ARP6, hits give low values
[15] = locus YLR262C, strain YPT6, hits give low values
[16] = locus YML094W, strain GIM5, hits give low values
[17] = locus YMR219W, strain ESC1, hits give low values
[18] = locus YMR263W, strain SAP30, hits give low values
[19] = locus YNL153C, strain GIM3, hits give low values
[20] = locus YNL298W, strain CLA4 (second series), hits give low values
[21] = locus YNL322C, strain KRE1, hits give low values
[22] = locus YNR030W, strain Alg12, hits give low values
[23] = locus YPL055C, strain LGE1, hits give low values
[24] = locus YPL241C, strain CIN2, hits give low values
[25] = locus YPR135W, strain CTF4, hits give low values

Measured: normalized growth

N#Cc1c(Cl)cccc1N1CCCC1
active: [1] 0.877 | [3] 0.87 | [6] 0.891 | [7] 0.851 | [8] 0.615 | [9] 0.886 | [10] 0.861 | [11] 0.801 | [12] 0.576 | [15] 0.567 | [16] 0.779 | [17] 0.931 | [19] 0.833 | [20] 0.762 | [21] 0.929 | [22] 0.83 | locus YOL006C, strain TOP1, hits give low values 0.473 | [23] 0.776 | [24] 0.815
inactive: [2] 0.935 | [4] 0.98 | [5] 0.85 | [13] 0.952 | [14] 0.791 | [18] 0.915 | locus YNL128W, strain TEP1, hits give low values 0.922 | [25] 0.769

N#Cc1c(Cl)cccc1N1CCC(C(=O)NC(=O)Nc2ccc(Cl)cc2)CC1
inactive: [1] 0.998 | [2] 1.01 | [3] 1 | [4] 1.03 | [5] 1.04 | [6] 1.01 | [7] 1.01 | [8] 1.04 | [9] 1.02 | locus YJL187C, strain SWE1, hits give low values 1.01 | [10] 1 | [11] 1.05 | [12] 1.01 | [13] 1.03 | [14] 1.07 | [15] 0.998 | [16] 1.04 | [17] 1.02 | [18] 1.01 | locus YMR307W, strain GAS1, hits give low values 1.03 | [19] 1.01 | [20] 1.02 | [21] 1.01 | [22] 1.03 | [23] 1.1 | [24] 1.01 | [25] 1.04
